Here are results for 20 compounds from PubChem BioAssay.

Structures are written as SMILES. A number with no mark means an inactive call. For some of these results: Measured potencies and affinities stand elsewhere. Active and inactive are the calls of the source. Unless noted, no rule for the calls is given here.

Test [1] is described as follows: antimalarial activity against Dd2 strain (AID 2302;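 active = growth inhibition above 50% at the single 2 µM test dose, taken to imply half-maximal potency below 2 µM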;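 also: 0% = DMSO untreated growth and 100% = chloroquine plus artemisinin killed control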). The conditions noted are these: P. falciparum Dd2 in RBCs, LDH growth readout, 72 h; at 2 µM; active compounds read high.
Test [2] can be described thus: human hepatoma cell viability loss – ATP luminescence, cytotoxicity control for P. falciparum antimalarial project, primary screen (AID 2303;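 active = inhibition above 50%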;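 also: 0% = DMSO wells and 100% = digitonin-killed cells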). The conditions noted are these: HepG2 viability, 24-48 h, at 10 µM, active compounds read high.
In test [3] the target is L-lactate dehydrogenase (Plasmodium falciparum (isolate CDC / Honduras)) (UniProt Q27743). The test is described as follows: PfLDH activity inhibition – cell lysate, 3D7 strain, counter-screen for P. falciparum growth inhibition project (AID 2304).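 Also: 0% = vehicle and 100% = reference inhibitor.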 The conditions noted are these: P. falciparum 3D7 crude extract, LDH APAD/NBT absorbance; at 2 µM; active compounds read high.
Test [4] can be described thus: inhibition of 3D7 malaria parasite growth – strain 3D7 (AID 2306).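 Also: 0% = DMSO wells and 100% = chloroquine plus artemisinin control wells.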 The following applies: P. falciparum 3D7 erythrocytic growth, LDH absorbance, 72 h; at 2 µM; active compounds read high.
The target of test [5] is Calcium-dependent protein kinase 1 (Plasmodium falciparum (isolate 3D7)) (UniProt P62344). Nature of the test: PfCDPK1 kinase inhibitors, biochemical, TCAMS library (AID 1159585; cut-off not given, nearly all actives have IC50 up to about 0.98 µM;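 also: inhibitors leave more ATP so luminescence rises with inhibition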). The following applies: recombinant PfCDPK1, Kinase-Glo ATP depletion luminescence.
Test [6] deals with Plasmodium falciparum protein kinase 6 (PK6, PF3D7_1337100) (UniProt Q8IDW1). Nature of the test: PfPK6 kinase inhibitors, biochemical, TCAMS library (AID 1159586). The following applies: recombinant PfPK6, Kinase-Glo ATP depletion luminescence.
Test [7] deals with Protein kinase 7 (PK7), Plasmodium falciparum 3D7 (PF3D7_0213400) (UniProt Q7YTF7). Nature of the test: inhibition of Plasmodium PK7 catalytic activity – biochemical, TCAMS antimalarial set, Kinase-Glo luminescence (AID 1159587). The conditions noted are these: recombinant PfPK7, Kinase-Glo ATP depletion luminescence.
The target of test [8] is Calcium-dependent protein kinase 4 (Plasmodium falciparum (isolate 3D7)) (UniProt Q8IBS5). The test is described as follows: PfCDPK4 kinase inhibitors, biochemical, TCAMS library (AID 1159588; cut-off not given, nearly all actives have IC50 up to about 0.91 µM). The following applies: recombinant PfCDPK4, Kinase-Glo ATP depletion luminescence. Background: In Kinase-Glo more light means more ATP remaining.
Sequence of Calcium-dependent protein kinase 4 (Plasmodium falciparum (isolate 3D7)) (Q8IBS5 whole entry, looked up): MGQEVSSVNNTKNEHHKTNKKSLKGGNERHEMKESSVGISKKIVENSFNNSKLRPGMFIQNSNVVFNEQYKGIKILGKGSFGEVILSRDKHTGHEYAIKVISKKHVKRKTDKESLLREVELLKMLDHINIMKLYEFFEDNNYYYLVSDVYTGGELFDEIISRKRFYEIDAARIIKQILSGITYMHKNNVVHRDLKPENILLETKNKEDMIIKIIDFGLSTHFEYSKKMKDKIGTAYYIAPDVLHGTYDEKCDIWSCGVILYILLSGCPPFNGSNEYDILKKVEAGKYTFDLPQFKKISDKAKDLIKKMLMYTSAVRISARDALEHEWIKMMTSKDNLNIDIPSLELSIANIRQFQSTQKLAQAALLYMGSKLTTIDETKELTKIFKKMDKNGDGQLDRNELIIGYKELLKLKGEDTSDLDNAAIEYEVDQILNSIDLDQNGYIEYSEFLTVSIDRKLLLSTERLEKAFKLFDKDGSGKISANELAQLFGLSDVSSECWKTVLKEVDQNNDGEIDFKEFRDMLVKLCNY

Sequence of Protein kinase 7 (PK7), Plasmodium falciparum 3D7 (PF3D7_0213400) (Q7YTF7 1-343): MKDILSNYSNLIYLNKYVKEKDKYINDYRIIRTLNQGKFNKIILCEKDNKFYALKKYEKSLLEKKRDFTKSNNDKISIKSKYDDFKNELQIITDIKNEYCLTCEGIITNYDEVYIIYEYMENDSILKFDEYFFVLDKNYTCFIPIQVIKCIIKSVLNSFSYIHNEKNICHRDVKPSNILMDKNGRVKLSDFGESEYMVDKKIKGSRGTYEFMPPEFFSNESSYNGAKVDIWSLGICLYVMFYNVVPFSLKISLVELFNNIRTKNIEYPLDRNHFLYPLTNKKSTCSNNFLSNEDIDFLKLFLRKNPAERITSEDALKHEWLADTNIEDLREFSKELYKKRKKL
Sequence of L-lactate dehydrogenase (Plasmodium falciparum (isolate CDC / Honduras)) (Q27743 whole entry, looked up): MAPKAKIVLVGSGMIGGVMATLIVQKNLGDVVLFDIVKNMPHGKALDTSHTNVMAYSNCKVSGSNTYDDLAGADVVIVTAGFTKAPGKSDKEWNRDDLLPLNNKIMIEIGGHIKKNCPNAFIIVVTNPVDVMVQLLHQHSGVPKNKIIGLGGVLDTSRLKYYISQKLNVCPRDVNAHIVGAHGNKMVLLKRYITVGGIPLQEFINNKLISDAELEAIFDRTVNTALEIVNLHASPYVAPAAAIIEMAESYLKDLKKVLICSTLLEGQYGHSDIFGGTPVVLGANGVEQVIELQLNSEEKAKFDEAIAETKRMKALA
Sequence of Calcium-dependent protein kinase 1 (Plasmodium falciparum (isolate 3D7)) (P62344 whole entry, looked up): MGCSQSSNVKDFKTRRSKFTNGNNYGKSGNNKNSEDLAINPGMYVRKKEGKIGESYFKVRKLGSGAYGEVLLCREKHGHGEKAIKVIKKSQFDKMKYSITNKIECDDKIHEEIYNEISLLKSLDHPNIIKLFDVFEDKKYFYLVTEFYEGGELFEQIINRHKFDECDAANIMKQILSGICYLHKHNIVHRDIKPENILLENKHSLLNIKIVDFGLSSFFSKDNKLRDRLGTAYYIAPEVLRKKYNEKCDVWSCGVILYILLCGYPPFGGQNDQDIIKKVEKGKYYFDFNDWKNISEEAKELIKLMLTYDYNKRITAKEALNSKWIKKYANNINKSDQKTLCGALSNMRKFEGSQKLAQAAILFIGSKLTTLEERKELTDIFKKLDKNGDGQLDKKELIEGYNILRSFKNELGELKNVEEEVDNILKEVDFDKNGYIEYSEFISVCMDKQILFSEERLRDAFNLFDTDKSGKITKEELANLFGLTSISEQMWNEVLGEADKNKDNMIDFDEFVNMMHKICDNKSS
Sequence of Plasmodium falciparum protein kinase 6 (PK6, PF3D7_1337100) (Q8IDW1 1-305): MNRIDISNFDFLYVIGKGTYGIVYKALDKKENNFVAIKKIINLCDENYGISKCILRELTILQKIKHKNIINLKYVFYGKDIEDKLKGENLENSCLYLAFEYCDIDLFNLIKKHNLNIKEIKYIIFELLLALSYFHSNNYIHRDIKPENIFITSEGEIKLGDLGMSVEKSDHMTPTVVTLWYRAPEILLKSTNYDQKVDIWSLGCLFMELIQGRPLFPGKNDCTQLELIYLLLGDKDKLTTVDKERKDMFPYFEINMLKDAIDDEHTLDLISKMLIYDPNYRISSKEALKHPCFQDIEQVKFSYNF

As usually defined, the inhibition is the drop in the measured response relative to a control, in per cent. Consider `O=C(N[C@@H](Cc1ccccc1)C(=O)O)c1cc(-c2ccc(F)cc2)no1` (tested in a mixture with another compound), for which the growth inhibition in test [1] is 49%; in test [4] it was 96% (active). The inhibition in test [2] is -2%; in test [3], -3%. In addition, the outcome in test [5], in test [6], in test [7] and in test [8] was inactive.
Consider `COc1cc2nccc(Nc3cccc(Oc4ccccc4)c3)c2cc1OC`, for which the growth inhibition in test [1] was 95% (active); in test [4] it was 102% (active). Further, the inhibition in test [2] is 25%; in test [3], -2%. Also, the outcome in test [5], in test [6], in test [7] and in test [8] was inactive.
In the case of `CCCCc1ccc(Cc2cnc3nc(N)nc(N)c3c2C)cc1`, the growth inhibition in test [1] is 5%; in test [4] it was 96% (active). Further, the inhibition in test [2] is 64% (active); in test [3], 5%. Also, the outcome in test [5], in test [6], in test [7] and in test [8] was inactive.
Consider `C=CCOc1ccc(-c2c(C)[nH]c(C)c(Br)c2=O)cc1`, for which the growth inhibition in test [1] is 96% (active); in test [4], 98% (active). Further, the inhibition in test [2] is 5%; in test [3], -3%. Besides, the outcome in test [5], in test [6], in test [7] and in test [8] was inactive.
As to `CC(=O)Nc1nc(C(=O)Nc2ccc(-c3cccc(-c4nc5ccccc5[nH]4)c3)cc2)cs1`, the growth inhibition was 83% (active) in test [1] and 99% (active) in test [4]. Moreover, the inhibition in test [2] was 68% (active); in test [3], -10%. In addition, the result in test [5], in test [6], in test [7] and in test [8] was inactive.
As for `O=C(NCCN1CCOCC1)c1ccc(O)c(-c2cccc(C(F)(F)F)c2)c1`, the figures for the growth inhibition in test [1] and in test [4] were 48% and 95% (active), respectively. Moreover, the inhibition in test [2] was -1%; in test [3], 3%. Moreover, the result in test [5], in test [6], in test [7] and in test [8] was inactive.
Consider `CN(CCCc1c[nH]c2ccccc12)CCC1CCC(NC(=O)/C=C/c2ccc(Cl)c(Cl)c2)CC1` (stereo not given), for which the growth inhibition in test [1] was 63% (active); in test [4], 99% (active). In addition, the inhibition in test [2] was 38%; in test [3] it was -3%. Also, the outcome in test [5], in test [6], in test [7] and in test [8] was inactive.
In the case of `COc1ccccc1-n1c(SCC(=O)Nc2ccccc2F)nc2cccnc21`, the growth inhibition in test [1] was 88% (active); in test [4], 96% (active). The values for the inhibition in test [2] and in test [3] were -21% and 0%, respectively. In addition, the outcome in test [5], in test [6], in test [7] and in test [8] was inactive.
Consider `CC(C)(CNCc1cccc(Oc2ccccc2)c1)c1nc(-c2ccc(Cl)c(O)c2)c(-c2ccnc(N)n2)[nH]1`, for which the values for the growth inhibition in test [1] and in test [4] were 99% (active) and 97% (active), respectively. Also, the inhibition was 28% in test [2] and 4% in test [3]. The outcome in test [5], in test [6], in test [7] and in test [8] was inactive.
In the case of `Nc1ccnc(N2CCC(CCOc3ccnc4cc(Cl)ccc34)CC2)c1`, the growth inhibition in test [1] was 99% (active); in test [4] it was 100% (active). Further, the inhibition in test [2] is 34%; in test [3], 4%. Besides, the outcome in test [5], in test [6], in test [7] and in test [8] was inactive.
With `COc1ccccc1CCNc1ncc(F)c(N[C@@H](Cc2ccccc2)C(=O)NCCc2ccccc2)n1`, the growth inhibition was 83% (active) in test [1] and 90% (active) in test [4]. Also, the inhibition in test [2] was 7%; in test [3] it was -2%. The result in test [5], in test [6], in test [7] and in test [8] was inactive.
`COc1c(C2CCN(CCCCNC(=O)c3cc(-c4ccc(Cl)cc4)[nH]c3C)CC2)ccc2c1CCCC2`: the growth inhibition was 91% (active) in test [1] and 100% (active) in test [4]. The inhibition in test [2] is 53% (active); in test [3] it was -6%. Further, the result in test [5], in test [6], in test [7] and in test [8] was inactive.
As for `Cc1cnc(NCCc2ccc(F)cc2)nc1N[C@@H](CC(C)C)C(=O)Nc1ccccc1`, the growth inhibition in test [1] is 29%; in test [4] it was 87% (active). Also, the inhibition in test [2] is 19%; in test [3], -1%. Besides, the outcome in test [5], in test [6], in test [7] and in test [8] was inactive.
For the compound `COc1ccc2nccc([C@@H](O)CN3CCC(NCc4nc5cc(F)ccc5o4)CC3)c2c1`, the growth inhibition is 12% in test [1] and 102% (active) in test [4]. The inhibition is 14% in test [2] and -8% in test [3]. Besides, the result in test [5], in test [6], in test [7] and in test [8] was inactive.
With `COc1cc2nccc(Nc3ccc4c(cnn4Cc4ccccc4F)c3)c2cc1OC`, the growth inhibition was 91% (active) in test [1] and 101% (active) in test [4]. For the same compound, the inhibition was 55% (active) in test [2] and -8% in test [3]. Moreover, the outcome in test [5], in test [6], in test [7] and in test [8] was inactive.
In the case of `COc1ccc2c(NN=Cc3ccccc3F)cc(C)nc2c1`, the growth inhibition in test [1] was 12%; in test [4], 90% (active). The inhibition in test [2] was 4%; in test [3], 2%. Besides, the result in test [5], in test [6], in test [7] and in test [8] was inactive.
As for `CCc1c(CCNCCCCCCNCc2ccc3c(c2CC)OCO3)ccc(OC)c1OC`, the growth inhibition in test [1] is 19%; in test [4], 100% (active). Further, the inhibition was 38% in test [2] and 6% in test [3]. Also, the result in test [5], in test [6], in test [7] and in test [8] was inactive.
As for `CC(=O)c1ccc(S(=O)(=O)N2CCC(C(=O)Nc3ccccc3N3CCCC3)CC2)cc1`, the growth inhibition in test [1] was 99% (active); in test [4], 95% (active). The inhibition in test [2] is -3%; in test [3], -8%. Moreover, the outcome in test [5], in test [6], in test [7] and in test [8] was inactive.
Take `COc1ccc(S(=O)(=O)N2CCOCC2)cc1NC(=O)c1cc2ccccc2o1`: the growth inhibition in test [1] was -1%; in test [4] it was 93% (active). The inhibition in test [2] was 8%; in test [3], -2%. Besides, the outcome in test [5], in test [6], in test [7] and in test [8] was inactive.
Turning to `COc1ccc(S(=O)(=O)NCCC2CCN(CCCCCNC(=O)C=Cc3ccc(Cl)c(Cl)c3)CC2)cc1`, the growth inhibition was -2% in test [1] and 87% (active) in test [4]. For the same compound, the inhibition in test [2] was 36%; in test [3] it was 5%. Also, the result in test [5], in test [6], in test [7] and in test [8] was inactive.
